NPC1 promoter act: activators of NPC1 promoter; Huh7 NPC1 promoter luciferase reporter, 24 h; Potency, µM (highest dose often 9.22 µM), inactives show top-dose activation, most hits filed as activators; 320,000 tested, 2.4% active; further: % of control where 0% means no effect; nearly all actives have a fitted effect of over 60% in size
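Compounds in DMSO were transferred onto Huh7 NPC1-luciferase reporter cells pre-incubated 2 h; after 24 h at 37 °C, Amplite reagent was dispensed and luminescence recorded 10 min later.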
Rab9 prom act: activators of Rab9 promoter. AID 485297. Potency, µM (doses to about 9.22 µM), for the others: at the highest dose activation, negative = inhibition, usual class: activators. 320,000 tested, 2.8% active. Huh7 Rab9 promoter-luciferase reporter, luminescence, 24 h; further: % of control where 0% means no effect; nearly all actives have a fitted effect of over 60% in size
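Promoter activation is measured as luciferase luminescence in Huh7 cells stably transfected with a Rab9 promoter–luciferase construct, following 24 h compound exposure at 37 °C and 10 min reagent incubation at ambient temperature.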
uPA surface inh: inhibitors of cell surface uPA generation. 330,000 tested, 0.31% active. Potency, µM (doses to about 38.3 µM), without a hit: at the highest dose activity change, negative = inhibition, hits mostly inhibitors. cell surface uPA generation assay, qHTS; active means well fitted inhibition curve with a large enough effect; inconclusive means small, poorly fitted or top-dose-only effect; inactive means no such curve, though single readings can be large or run the other way; tested in mouse RAW 264.7 cells; further: on the % scale 0 is the no-effect control and ±100 the full control effect; nearly all actives have a fitted effect of over 55% in size
ELG1 genotox: inducers of genotoxicity in HEK293T ELG1-luciferase cells; HEK293T ELG1-luciferase reporter, luminescence, 16 h; Potency, µM (highest dose often 46 µM), without a hit: at the top dose activity change, positive = activation, actives largely listed as activators; 330,000 tested, 1.3% active; further: % of control where 0% means no effect; nearly all actives have a fitted effect of over 60% in size
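ELG1-luciferase HEK293T cells, 2,000/well; compound pinned in; 16 hr, 37 °C, 5% CO2; ONE-Glo, 30 min RT; luminescence on CCD imager.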
SMN2 splice up: increases expression of the SMN2 splice variant; HEK293 SMN2-luciferase splicing reporter, luminescence, 30-36 h; Potency, µM (doses to about 46.1 µM), inactives show at the highest dose activity change, positive = activation, most hits filed as activators; 210,000 tested, 2.8% active; AID 1458; further: % of control where 0% means no effect; nearly all actives have a fitted effect of over 55% in size
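HEK293 cells carry an SMN2 […]–luciferase reporter in which exon 7 inclusion puts luciferase in frame. Cells were plated 10-12 h before compound addition, then incubated 30-36 h at 37C. ONE-Glo luminescence was read; sodium butyrate at 4.5 mM final served as control.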
FLuc counter: firefly luciferase modulation, counter-screen for miR-21 project | P08659 | purified FLuc, Km substrates, luminescence inhibition | Potency, µM (series often up to 57.5 µM), for the others: at the highest dose activity change, negative = inhibition, hits mostly inhibitors | 360,000 tested, 6.9% active | AID 588342;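 further: plate controls were vehicle for no effect and reference inhibitor for full effect; nearly all actives have a fitted effect of over 55% in size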
Target sequence (P08659 whole entry, looked up): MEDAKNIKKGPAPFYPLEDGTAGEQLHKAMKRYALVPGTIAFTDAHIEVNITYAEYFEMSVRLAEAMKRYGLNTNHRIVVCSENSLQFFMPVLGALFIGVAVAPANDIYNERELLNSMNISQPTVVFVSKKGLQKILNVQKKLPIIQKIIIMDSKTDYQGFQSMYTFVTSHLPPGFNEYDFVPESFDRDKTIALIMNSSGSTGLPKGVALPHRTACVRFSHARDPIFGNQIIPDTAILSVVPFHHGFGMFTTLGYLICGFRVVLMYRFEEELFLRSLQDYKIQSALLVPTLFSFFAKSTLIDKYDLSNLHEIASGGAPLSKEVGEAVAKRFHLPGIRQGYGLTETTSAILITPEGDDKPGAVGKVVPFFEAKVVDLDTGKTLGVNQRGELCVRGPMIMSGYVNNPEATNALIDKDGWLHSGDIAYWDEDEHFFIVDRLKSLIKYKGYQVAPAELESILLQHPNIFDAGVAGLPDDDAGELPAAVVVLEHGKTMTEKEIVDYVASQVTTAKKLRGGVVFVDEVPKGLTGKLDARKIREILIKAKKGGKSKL
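Biochemical qHTS of compounds, final roughly 60 µM downward over six points, against 10 nM purified firefly luciferase using Km concentrations of substrates (10 uM D-luciferin, 10 uM ATP) in Tris acetate pH 7.5 buffer; luminescence output.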
The depositor's hits bear a star; ? = inconclusive; / = no result given. Only some compounds are listed: those with a hit (about 7.3% of all), similar ones and a draw of the others. Unless noted, the call rests on the fitted dose curve; in most records, active means well fitted curve in the direction sought with a large enough effect; inconclusive means small, poorly fitted or top-dose-only effect, or another doubt; inactive means no such curve, though single readings can be large; an effect the other way counts as inactive or inconclusive. Potency means the concentration at half of the fitted maximal effect.

SMILES | NPC1 promoter act | Rab9 prom act | uPA surface inh | ELG1 genotox | SMN2 splice up | FLuc counter
CCC(=O)Nc1cc(-c2cc3ccccc3oc2=O)ccc1OC | ? | 0.79µM* | 1% | ? | 1.1µM* | -3%
COc1ccc(OCCn2c(C3CC(=O)N(c4ccc(F)cc4)C3)nc3ccccc32)cc1 (stereo not drawn) | / | / | / | / | -4% | -2%
c1ccc(-c2cn3ccccc3n2)cc1 | / | / | -6% | / | / | /
O=C(Nc1ccc2oc(-c3cccc4ccccc34)nc2c1)c1ncn[nH]1 | ? | 2.8µM* | 4% | ? | ? | ?
Fc1cccc(/C=N/Nc2nc3ccccc3[nH]2)c1 | ? | 3.2µM* | -4% | ? | ? | 8.5µM*
COC(=O)C(C)N1C(=O)S/C(=C/c2cc(C)n(-c3ccccn3)c2C)C1=O (stereo not drawn) | 1.6µM* | 0.89µM* | ? | 2.6µM* | -42% | 3µM*
FC(F)(F)c1ccccc1/C=N/N1CCN(Cc2ccccc2)CC1 | 23% | 25% | 1% | 17% | 11% | 19µM*
Cc1ccc(C(=O)Nc2ccn(Cc3ccc(F)cc3)n2)o1 | ? | ? | -10% | 19% | / | 15µM*
CC(C)n1c(/N=C/c2c[nH]c3ccccc23)nc2ccccc21 | -3% | -1% | 9% | 2% | -10% | 2.7µM*
COc1ccc(-c2ncc(CN3CCC(CO)(Cc4cccc(OC)c4)CC3)cn2)cc1 | -7% | -2% | 6% | -9% | / | ?
CN(C)c1ccc(NC(=O)c2ccc3nc[nH]c3c2)cc1 | ? | ? | 16% | ? | / | 13µM*
CCOc1ccccc1NC(=O)Nc1ccccn1 | 14% | 1% | -2% | -2% | / | -19%
COc1ccc(Cn2c(C3CC3)nc3ccc(NC(=O)c4cccnc4)cc3c2=O)cc1 | -2% | ? | -1% | -2% | / | ?
O=C(O)/C=C/c1cn(-c2ccccc2)nc1-c1ccc(-c2ccc([N+](=O)[O-])cc2)o1 | -3% | -1% | 0% | 0% | / | 9.5µM*
CCOC(=O)c1nn(-c2ccc(C)cc2)cc1O | 4.5µM* | ? | -6% | 3.2µM* | ? | 7.6µM*
O=C(CSCc1nc2cccnc2n1C1CCCCC1)NCc1cccc(Br)c1 | / | / | / | / | / | -5%
Cc1cc(N(C)Cc2ccccc2)n2nc(-c3ccc(C(C)(C)C)cc3)nc2n1 | / | / | / | / | -5% | ?
Clc1ccccc1/C=C/c1ccnc2ccccc12 | 14% | 17% | ? | 4% | / | 19µM*
CCOc1ccc(-c2cn(-c3ccc(C)cc3)c(SCC(=O)Nc3ccc(C)cc3)n2)cc1 | / | / | / | / | / | -5%
CCC(=O)c1ccc(OC(=O)c2cccs2)cc1 | / | / | 3% | / | / | /
NC(N)=Nc1nc(CSCC/C(N)=N\S(N)(=O)=O)cs1 | / | / | / | / | 7% | /
Cc1nc2nc(NC(=O)c3cccc(Cl)c3)[nH]n2c(=O)c1Cc1ccccc1 | / | / | / | / | 1% | ?
COc1ccc(Nc2cc(Nc3ccccc3)ncn2)cc1 | 2µM* | 2µM* | ? | ? | / | ?
CCOc1ccc(NC(=O)Cn2c(=O)n(CCCCCC(=O)NCc3ccccc3)c(=O)c3sccc32)cc1 | / | / | / | / | -8% | -1%
O=C(O)c1ccc2nc(-c3cc4cc(F)ccc4oc3=O)[nH]c2c1 | / | / | / | / | / | 5.4µM*
SMILES | NPC1 promoter act | Rab9 prom act | uPA surface inh | ELG1 genotox | SMN2 splice up | FLuc counter
Cc1ccc2nc(-c3ccc(NC(=O)COC(=O)c4ccc(Br)o4)cc3)sc2c1 | 0.79µM* | 0.4µM* | -7% | 1.2µM* | 0.5µM* | 3.4µM*
NC(=O)CSc1nc2sc(-c3ccccc3)cc2c(=O)n1N | 15% | 24% | -4% | 13% | 9% | ?
c1ccc2c(-c3cn4ccccc4n3)c[nH]c2c1 | ? | 3.5µM* | / | 14% | 14µM* | 12µM*
COC(=O)[C@H](COC(C)(C)C)NC(=O)O[C@@H]1C(=O)c2cc(OC)ccc2O[C@H]1c1cccc(OC)c1 | / | / | / | / | 9% | /
CCOC(=O)c1sc(=NC(=O)/C=C/c2ccccc2)n(C)c1C | ? | 1.6µM* | -5% | 15% | 30% | -7%
O=C1C(=C2SCCCS2)CC/C1=C\c1ccc(F)cc1 | ? | ? | -1% | ? | -79% | 0.067µM*
Fc1ccc(CSc2nsc(SCc3ccc(F)cc3)n2)cc1 | 2% | -5% | 7% | -3% | -5% | -1%
O=C(/C=C/c1ccccc1)Nc1sc2c(c1C(=O)O)CCC2 | ? | ? | -27% | -1% | / | 17µM*
CCCc1[nH]n(-c2nc3ccccc3s2)c(=O)c1C=NCC1CCCO1 (stereo not drawn) | 6% | 14% | -3% | 2% | -7% | -18%
COc1cccc(-c2nnc(SCC(=O)N(C)c3ccccc3)o2)c1 | / | / | / | / | / | -11%
COc1ccc(OC)c(NC(=O)Nc2nnc(N3CCC(C)CC3)s2)c1 | 0% | -3% | -4% | 3% | -10% | 24µM*
Cc1cc(C)nc(/N=C(\N)Nc2ccc(OCc3ccccc3)cc2)n1 | -17% | -31% | -12% | -4% | / | 5%
Cc1cc(NC(=O)c2ccccc2)no1 | ? | ? | 0% | ? | / | 24µM*
CCN1C(=O)/C(=C\C=C2/C=CC=CN2CC)SC1=S | 1.6µM* | 1.4µM* | -8% | 21µM* | 5.6µM* | 3.8µM*
CCOc1ccc(CNC(=O)CN2C(=O)CCn3nc(-c4cn(C)c5ccccc45)cc32)cc1OC | / | / | / | / | / | -8%
Clc1ccc(/C=C\c2nccc3c2[nH]c2ccccc23)cc1 | 27% | 21% | -4% | 17% | 10% | 3.8µM*
Cc1ccc(-n2ncc3c(=O)n(CC(N)=O)cnc32)cc1C | 8% | 11% | 3% | 6% | / | -19%
Cc1ccn2c(C(=O)N/N=C/c3ccc(Cl)cc3)c(C)nc2c1 | -2% | -4% | 10% | 4% | / | -4%
COc1ccccc1N1CCN(/N=C/c2cccc(Cl)c2)CC1 | 3.2µM* | 2.2µM* | 1% | 16µM* | / | 12µM*
CN(C)S(=O)(=O)c1ccc(C(=O)Nc2cccc(C(=O)O)c2)cc1 | / | / | -1% | / | 14% | 21µM*
O=C(NCc1cccs1)c1cc(-c2ccccc2)nc2ccccc12 | 0% | 2% | 0% | -8% | -9% | ?
CC(C)(C)C1CCc2c(sc(NC(=O)CSc3ncn[nH]3)c2C#N)C1 (stereo not drawn) | -9% | 0% | / | -1% | -40% | ?

Source: PubChem (National Center for Advancing Translational Sciences (NCATS))
